For twelve sequences, PBM binding z-score results are on record in the supplement of paper PMC6555819.

Holding throughout (experiment): PBM binding z-score (relative to random genomic background probes); higher = stronger binding; sequences stand for … in GC…GCGATTGACAGCGTAGAATGAAGG
Assay [1] deals with FXR:RXRa (NR concentration 270 nM, RXRa partner concentration 90 nM). In outline: (§1)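 Each nuclear receptor dimer, without ligand, was incubated for 1 h on custom Agilent 4×180K protein-binding microarrays. Binding was detected with antibodies against each partner (one per run), and scanned fluorescence was regression-normalized. The binding z-scores are referenced to random human genomic background probes.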

Assay [2] relates to LXRa:RXRa (NR concentration 270 nM, RXRa partner concentration 90 nM). The procedure, abridged:
as §1

Assay [3] has as its system LXRa homodimer (NR concentration 270 nM). The procedure, abridged: as §1
Assay [4] concerns LXRb:RXRa (NR concentration 270 nM, RXRa partner concentration 90 nM). The procedure, abridged:
as §1

For assay [5], the system named is LXRb homodimer (NR concentration 270 nM). The procedure, abridged: as §1
Assay [6] concerns PPARa:RXRa (NR concentration 270 nM, RXRa partner concentration 90 nM). The procedure, abridged: as §1
Assay [7] relates to PPARg:RXRa (NR concentration 180 nM, RXRa partner concentration 90 nM). The procedure, abridged: as §1
Assay [8] deals with PPARg:RXRa 270nM:90nM, anti-RXR (NR concentration 270 nM, RXRa partner concentration 90 nM). In outline: as §1
The test system of assay [9] is PPARg:RXRa 30nM:10nM, anti-RXR (NR concentration 30 nM, RXRa partner concentration 10 nM). The procedure, abridged:
as §1

Assay [10] has as its system PPARg:RXRa 90nM:30nM, anti-RXR (NR concentration 90 nM, RXRa partner concentration 30 nM). In outline: as §1

Turning to CGTCCAAGGTCAATGCTATGTCAGTGAAAGCATT, the PBM binding z-score is 6.33 in assay [1]; 4.8 in [2]; 0.645 in assay [3]; 3.67 in assay [4]; 0.692 in assay [5]; 4.99 in assay [6]. For the same sequence, the PBM binding z-score was determined as 3.66 in assay [7], 4.41 in [8], 1.02 in assay [9] and 2.95 in assay [10].

With CTTCAAAGTTCAACTAAGGTAACGTAAAGCACGC, the PBM binding z-score in assay [1] was found to be 7.28; in assay [2], 6.39; in assay [3], 5.24; in [4] it was 4.06; in [5], 2.56; in assay [6], 5.12. Moreover, the PBM binding z-score amounted to 3.32 in assay [7], 4.03 in [8], 1.49 in assay [9] and 3.06 in [10].

In the case of CAAACTAGGTCAAGTGGTCAAAGTCCGCTTCCCG, the PBM binding z-score in [1] was 4.81; in assay [2] it was 3.79; in assay [3], 1.15; in [4], 2.42; in [5] it was 0.597; in assay [6] it was 5.45. Besides, the PBM binding z-score was 8.38 in assay [7], 7.13 in [8], 5.18 in [9] and 6.97 in [10].

As for ACTAGTTGGTCAGCTGAGGACACACACAATTCGG, the PBM binding z-score in assay [1] was 1.67; in assay [2], -0.161; in assay [3], -0.165; in assay [4], 0.0976; in assay [5], 0.0569; in [6] it was 0.0805. For the same sequence, the PBM binding z-score in [7] was 0.997; in assay [8], -0.202; in assay [9] it was -0.228; in [10], -0.243.

As to TTACCAAGGTGAGCTGAGGTCATTGATCCAACTC, the PBM binding z-score is 4.44 in assay [1]; 4.36 in [2]; 2.23 in [3]; 3.33 in [4]; -0.78 in assay [5]; 3.78 in assay [6]. The PBM binding z-score in assay [7] worked out at 1.69; in [8], 2.46; in assay [9] it was 0.796; in [10], 1.62.

In the case of CCTACTGGGCCACGAAAGGTCATGGATTCAGTGA, the PBM binding z-score in assay [1] stood at 3.62; in assay [2], 5.06; in assay [3] it was 3.79; in [4], 4.07; in [5], 0.209; in assay [6], 4.97. Further, the PBM binding z-score in assay [7] worked out at 4.97; in assay [8] it was 5.27; in [9] it was 2.28; in assay [10], 4.77.

In the case of CCTCCAAGGTCAAGGTCAGTGAAAGAGACTCGAA, the PBM binding z-score was 7.8 in assay [1]; 5.56 in assay [2]; 1.22 in assay [3]; 4.56 in [4]; 0.877 in assay [5]; 5.99 in [6]. Besides, the PBM binding z-score in assay [7] stood at 6.15; in assay [8], 6.06; in assay [9], 2.76; in [10], 4.75.

CGAACGAGGGCATGAGATGATAGCAAATGCCGAT: the PBM binding z-score was 0.416 in assay [1]; 0.173 in [2]; 0.0308 in [3]; -0.0144 in assay [4]; -0.705 in assay [5]; 1.22 in [6]. Also, the PBM binding z-score in assay [7] was 1.5; in assay [8] it was 0.73; in assay [9] it was 0.325; in assay [10], 0.278.

Take CCTGCTAGGTCATGGGCAGCTAATCTACAGTATG: the PBM binding z-score in [1] is 4.12; in assay [2], 2.55; in assay [3] it was -0.0623; in assay [4], 1.29; in assay [5], -0.864; in assay [6], 3.72. Also, the PBM binding z-score amounted to 2.82 in assay [7], 3.2 in [8], 0.94 in assay [9] and 1.97 in assay [10].

Consider ATCTCCAGGTAACCAAGTTCAGTGAATGCCGAAC, for which the PBM binding z-score is 0.454 in assay [1]; 0.776 in assay [2]; 1.02 in assay [3]; 0.753 in assay [4]; 0.946 in [5]; 0.696 in [6]. For the same sequence, the PBM binding z-score in [7] is 0.227; in assay [8], 0.427; in assay [9], 0.0617; in assay [10], 0.231.

With CCTGCTGGGCCAAAAAGGTCATTGATGCCGATAA, the PBM binding z-score in assay [1] amounted to 3.7; in assay [2] it was 4.03; in assay [3], 2.82; in assay [4] it was 4.04; in assay [5], 0.015; in [6], 4.34. Besides, the PBM binding z-score in [7] worked out at 1.24; in assay [8] it was 2.72; in assay [9] it was 0.205; in [10], 1.65.

With CCTTATGGGTCACTGACAGGTTATAGCATTTGGA, the PBM binding z-score in assay [1] was 3.95; in assay [2], 3.45; in assay [3], 0.192; in assay [4] it was 2.96; in assay [5], -0.062; in assay [6] it was 4.93. Further, the PBM binding z-score stood at 5.81 in assay [7], 5.11 in [8], 2.32 in assay [9] and 4.08 in [10].
